Reference: PubChem BioAssay (NCATS)
Results filed as inconclusive are left out. Active and inactive are the calls of the source. Calls come from the whole dose curve; as a rule, active = well fitted curve in the direction sought with a large enough effect; inconclusive = small, poorly fitted or top-dose-only effect, or another doubt; inactive = no such curve, though single readings can be large; an effect the other way counts as inactive or inconclusive.

How the values were obtained:
[1] = Quantitative High-Throughput drug screen in 47 multiple myeloma cell lines against the NCATS MIPE library collection: MOLP8_DSMZ cell viability assay (AID 1918977); note: nearly all actives have a fitted effect of over 45% in size; note: potency is the fitted concentration of half-maximal effect
In short: (§1)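 ATP-based luminescence (CellTiter-Glo, 5 min RT incubation) quantified surviving cells following two days' treatment with MIPE 4.0 agents at 37 °C, 5% CO2.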

[2] = Quantitative High-Throughput drug screen in 47 multiple myeloma cell lines against the NCATS MIPE library collection: OCIMY1_PLB cell viability assay (AID 1918979); note: nearly all actives have a fitted effect of over 35% in size; note: potency is the fitted concentration of half-maximal effect;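 for viability: series mostly up to about 46 µM; 100% = DMSO-only wells and 0% = cell-free media-only wells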
In short: as §1

[3] = Quantitative High-Throughput drug screen in 47 multiple myeloma cell lines against the NCATS MIPE library collection: MM1R_ATCC cell viability assay (AID 1918981); note: nearly all actives have a fitted effect of over 35% in size; note: potency is the fitted concentration of half-maximal effect
In short: as §1

[4] = Quantitative High-Throughput drug screen in 47 multiple myeloma cell lines against the NCATS MIPE library collection: KMS28PE_JCRB cell viability assay (AID 1918983); note: nearly all actives have a fitted effect of over 35% in size; note: potency is the fitted concentration of half-maximal effect
In short: as §1

[5] = Quantitative High-Throughput drug screen in 47 multiple myeloma cell lines against the NCATS MIPE library collection: KMS34_JCRB cell viability assay (AID 1918985); note: nearly all actives have a fitted effect of over 40% in size; note: potency is the fitted concentration of half-maximal effect
In short: as §1

[6] = Quantitative High-Throughput drug screen in 47 multiple myeloma cell lines against the NCATS MIPE library collection: OCIMY5_PLB cell viability assay (AID 1918988); note: nearly all actives have a fitted effect of over 65% in size; note: potency is the fitted concentration of half-maximal effect
In short: as §1

[7] = Quantitative High-Throughput drug screen in 47 multiple myeloma cell lines against the NCATS MIPE library collection: SKMM1_PLB cell viability assay (AID 1919863); conditions: SKMM1 myeloma viability, CellTiter-Glo ATP, 48 h; viability: active compounds read low; note: nearly all actives have a fitted effect of over 35% in size; note: potency is the fitted concentration of half-maximal effect; for viability: series mostly up to about 46 µM
In short: as §1

[8] = Quantitative High-Throughput drug screen in 47 multiple myeloma cell lines against the NCATS MIPE library collection: XG6_PLB cell viability assay (AID 1919865); note: nearly all actives have a fitted effect of over 40% in size; note: potency is the fitted concentration of half-maximal effect
In short: as §1

[9] = Quantitative High-Throughput drug screen in 47 multiple myeloma cell lines against the NCATS MIPE library collection: PE2_PLB cell viability assay (AID 1919869); note: nearly all actives have a fitted effect of over 35% in size; note: potency is the fitted concentration of half-maximal effect
In short: as §1

[10] = Quantitative High-Throughput drug screen in 47 multiple myeloma cell lines against the NCATS MIPE library collection: NCIH929_DSMZ cell viability assay (AID 1918978); note: nearly all actives have a fitted effect of over 35% in size; note: potency is the fitted concentration of half-maximal effect
In short: as §1

[11] = Quantitative High-Throughput drug screen in 47 multiple myeloma cell lines against the NCATS MIPE library collection: MM1S_ATCC cell viability assay (AID 1918980); note: nearly all actives have a fitted effect of over 45% in size; note: potency is the fitted concentration of half-maximal effect
In short: as §1

[12] = Quantitative High-Throughput drug screen in 47 multiple myeloma cell lines against the NCATS MIPE library collection: OCIMY7_PLB cell viability assay (AID 1918987); note: nearly all actives have a fitted effect of over 65% in size; note: potency is the fitted concentration of half-maximal effect
In short: as §1

[13] = Quantitative High-Throughput drug screen in 47 multiple myeloma cell lines against the NCATS MIPE library collection: U266_ATCC cell viability assay (AID 1919864); note: nearly all actives have a fitted effect of over 35% in size; note: potency is the fitted concentration of half-maximal effect;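 for viability (% of DMSO control): 0% = media-only wells without cells and 100% = DMSO-only wells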
In short: as §1

[14] = Quantitative High-Throughput drug screen in 47 multiple myeloma cell lines against the NCATS MIPE library collection: XG1_PLB cell viability assay (AID 1919866); note: nearly all actives have a fitted effect of over 35% in size; note: potency is the fitted concentration of half-maximal effect
In short: as §1

[15] = Quantitative High-Throughput drug screen in 47 multiple myeloma cell lines against the NCATS MIPE library collection: VP6_DJ cell viability assay (AID 1919867); note: potency is the fitted concentration of half-maximal effect; nearly all actives have a fitted effect of over 40% in size
In short: as §1

[16] = Quantitative High-Throughput drug screen in 47 multiple myeloma cell lines against the NCATS MIPE library collection: UTMC2_PLB cell viability assay (AID 1919868); conditions: CellTiter-Glo ATP luminescence, 48 h; viability (% of DMSO control): at 45.8 µM; note: nearly all actives have a fitted effect of over 55% in size; note: potency is the fitted concentration of half-maximal effect;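 for viability (% of DMSO control): 100% = DMSO-only wells and 0% = media-only wells without cells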
In short: as §1

[17] = Quantitative High-Throughput drug screen in 47 multiple myeloma cell lines against the NCATS MIPE library collection: PCM6_Riken cell viability assay (AID 1919870); note: nearly all actives have a fitted effect of over 30% in size; note: potency is the fitted concentration of half-maximal effect
In short: as §1

[18] = Quantitative High-Throughput drug screen in 47 multiple myeloma cell lines against the NCATS MIPE library collection: OPM1_PLB cell viability assay (AID 1918989); note: nearly all actives have a fitted effect of over 40% in size; note: potency is the fitted concentration of half-maximal effect
In short: as §1

[19] = Quantitative High-Throughput drug screen in 47 multiple myeloma cell lines against the NCATS MIPE library collection: LP1_DSMZ cell viability assay (AID 1918982); note: nearly all actives have a fitted effect of over 35% in size
In short: as §1

O=C(Oc1ccc([N+](=O)[O-])cc1)N1CCC(C(O)(c2ccc3c(c2)OCO3)c2ccc3c(c2)OCO3)CC1
active: Potency [8] 16.6 µM | Potency [9] 16.6 µM
inactive: Potency [1] | Potency [2] | Potency [3] | Potency [4] | Potency [5] | Potency [6] | viability [7] 123%

COC1=C[C@@H]2[C@@H]3Cc4ccc(OC)c(O)c4[C@]2(CCN3C)CC1=O
inactive: Potency [1] | Potency [4] | viability [7] 132%
active: Potency [10] 1.66 µM | Potency [11] 1.66 µM | Potency [12] 3.32 µM | Potency [6] 1.66 µM | Potency [13] 2.35 µM | Potency [8] 1.18 µM | Potency [14] 1.32 µM | Potency [15] 2.35 µM | Potency [16] 4.69 µM | Potency [9] 9.35 µM | Potency [17] 2.64 µM

COC(=O)[C@@H](N)CCCN=C(N)N[N+](=O)[O-]
inactive: Potency [1] | Potency [10] | Potency [11] | Potency [3] | Potency [4] | Potency [5] | Potency [13] | Potency [8] | Potency [14] | Potency [9]

CN1CCN(c2ccc([N+](=O)[O-])c3no[n+]([O-])c23)CC1
active: Potency [10] 11.8 µM | Potency [2] 26.4 µM | Potency [11] 23.5 µM | Potency [3] 20.9 µM | Potency [4] 18.7 µM | Potency [5] 14.8 µM | Potency [12] 4.18 µM | Potency [6] 16.6 µM | Potency [18] 18.7 µM | Potency [7] 18.7 µM | Potency [13] 18.7 µM | Potency [8] 20.9 µM | Potency [14] 20.9 µM | Potency [15] 14.8 µM | Potency [16] 18.7 µM | Potency [9] 23.5 µM | Potency [17] 5.9 µM

COc1ccc(CC2NCCc3cc(OC)c(OC)cc32)cc1OC (centres undefined)
inactive: Potency [1] | Potency [4] | Potency [18] | viability [7] 129% | Potency [13] | Potency [9]
active: Potency [17] 8.33 µM

C#CC1(O)CCC2C3CCC4=CC(=O)CCC4(C)C3CCC21C (centres undefined)
inactive: Potency [10] | Potency [2] | Potency [11] | Potency [3] | Potency [19] | Potency [5] | Potency [13] | Potency [8] | Potency [14] | Potency [9]
active: Potency [4] 20.9 µM

CC=C(C)C(=O)N[C@@H](c1ccccc1)[C@@H](O)C(=O)O[C@H]1C[C@@]2(O)[C@@H](OC(=O)c3ccccc3)[C@@H]3[C@]4(OC(C)=O)CO[C@@H]4C[C@H](O)[C@@]3(C)C(=O)[C@H](OC(C)=O)C(=C1C)C2(C)C
inactive: Potency [1] | Potency [10] | Potency [11] | Potency [3] | Potency [19] | Potency [4] | Potency [5] | Potency [6] | viability [7] 60.8% | Potency [8] | Potency [14] | Potency [16] | Potency [9] | Potency [17]

C[C@@]12OC(=O)[C@]1([C@@H](O)[C@@H]1C=CCCC1)NC(=O)[C@H]2CCCl
active: Potency [1] 0.0053 µM | Potency [10] 0.001 µM | Potency [11] 0.0053 µM | Potency [3] 0.0037 µM | Potency [4] 0.0083 µM | Potency [5] 0.0105 µM | Potency [12] 0.001 µM | Potency [6] 0.0047 µM | Potency [18] 0.001 µM | Potency [7] 0.105 µM | Potency [13] 0.0132 µM | Potency [15] 0.001 µM | Potency [16] 0.0235 µM | Potency [9] 0.0083 µM | Potency [17] 0.0105 µM

O=c1[nH]c2ccccc2n1C1CCN(Cc2ccc(-c3[nH]c4cc5ncnc5cc4nc3-c3ccccc3)cc2)CC1
active: Potency [10] 0.662 µM | Potency [2] 18.7 µM | Potency [11] 18.7 µM | Potency [3] 16.6 µM | Potency [4] 20.9 µM | Potency [12] 8.33 µM | Potency [6] 16.6 µM | Potency [18] 2.64 µM | Potency [7] 20.9 µM | Potency [8] 7.43 µM | Potency [14] 7.43 µM | Potency [16] 13.2 µM | Potency [9] 2.35 µM | Potency [17] 13.2 µM

C[C@]12CC[C@H]3[C@@H](CCC4=CC(=O)CC[C@@]43C)[C@H]1CC[C@H]2O
inactive: Potency [1] | Potency [10] | Potency [11] | Potency [3] | Potency [4] | Potency [5] | Potency [12] | viability [7] 133% | Potency [8] | Potency [16] | Potency [9] | Potency [17]

CC(=O)O[C@@]12CO[C@H]1C[C@H](O)[C@@]1(C)C(=O)[C@H](O)C3=C(C)[C@@H](O)C[C@@](O)([C@@H](OC(=O)c4ccccc4)[C@@H]21)C3(C)C
inactive: Potency [13]
active: Potency [1] 2.96 µM | Potency [11] 10.5 µM | Potency [3] 7.43 µM | Potency [4] 2.64 µM | Potency [5] 3.72 µM | Potency [12] 2.09 µM | Potency [6] 1.48 µM | Potency [7] 4.18 µM | Potency [8] 0.418 µM | Potency [14] 0.526 µM | Potency [15] 0.935 µM | Potency [17] 3.32 µM

C[C@H]([C@H](O)CCC(C)(C)O)[C@H]1CC[C@@]2(O)C3=CC(=O)[C@@H]4C[C@@H](O)[C@@H](O)C[C@]4(C)[C@@H]3CC[C@]12C
inactive: Potency [10] | Potency [2] | Potency [11] | Potency [3] | Potency [19] | Potency [12] | Potency [13] | Potency [8] | Potency [9]

O=c1cccc2n1CC1CNC[C@H]2C1
active: Potency [11] 10.5 µM | Potency [13] 20.9 µM | Potency [15] 13.2 µM | Potency [17] 20.9 µM
inactive: Potency [1] | Potency [2] | Potency [3] | Potency [19] | Potency [4] | Potency [5] | viability [7] 142%

CCNC(=O)C[C@@H]1N=C(c2ccc(Cl)cc2)c2cc(OC)ccc2-n2c(C)nnc21
active: Potency [1] 0.209 µM | Potency [2] 1.05 µM | Potency [11] 1.05 µM | Potency [3] 0.59 µM | Potency [4] 0.264 µM | Potency [12] 2.64 µM | Potency [6] 0.209 µM | Potency [7] 0.469 µM | Potency [13] 0.372 µM | Potency [14] 0.833 µM | Potency [9] 2.96 µM

Oc1ccc2c3c1O[C@H]1c4[nH]c5c(c4C[C@@]4(O)[C@@H](C2)N(CC2CC2)CC[C@]314)C[C@@]1(O)[C@H]2Cc3ccc(O)c4c3[C@@]1(CCN2CC1CC1)[C@H]5O4
inactive: Potency [1] | Potency [10] | Potency [11] | Potency [3] | Potency [19] | Potency [4] | Potency [5] | Potency [18] | Potency [8] | Potency [14] | Potency [9] | Potency [17]
